A short description of test [1]: ATG_TAL_CIS: Attagene CIS-FACTORIAL HepG2 Assay for human TAL Basal Promoter (AID 2282966).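 Note: background control endpoint measuring basal TAL promoter reporter mRNA not a specific factor.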 Conditions: HepG2 Attagene cis-factorial TAL promoter reporter; actives raise or lower the signal. Summed up: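 Background-control endpoint: basal TAL promoter reporter transcripts in transiently transfected HepG2, measured 24 h after dosing. Read-out by RT-PCR with fluorescent primer extension and capillary electrophoresis; gain or loss of signal fitted relative to DMSO.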

Test [2] can be described thus: ATG_TGFb_CIS: Attagene CIS-FACTORIAL HepG2 Assay for human Transforming Growth Factor (TGF) (AID 2282967). Conditions: HepG2 Attagene CIS TGFb reporter, mRNA transcription; actives raise or lower the signal. Summed up: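 After a 24-hour incubation with compound, transfected HepG2 cells were lysed for RNA; reporter cDNA was amplified, fluorescently end-labeled and separated by CE. DMSO served as baseline for bidirectional fits.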

A short description of test [3]: ATG_VDRE_CIS: Attagene CIS-FACTORIAL HepG2 Assay for human Vitamin D Receptor Element (VDRE) (AID 2282968). The following applies: HepG2 VDRE cis-reporter transcription, actives raise or lower the signal. In short, it runs like this:
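Steps: transfect HepG2 with multiple reporter transcription units; dose chemicals 24 h; isolate RNA; RT-PCR; label with 6-FAM primer extension; HpaI digest; capillary electrophoresis. Curves fitted both directions against DMSO.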

The target of test [4] is X-box-binding protein 1 (Homo sapiens) (UniProt P17861). As to the kind of experiment: ATG_Xbp1_CIS: Attagene CIS-FACTORIAL HepG2 Assay for human X-box Binding Protein 1 (XBP1) (AID 2282972). Conditions: HepG2 XBP1 cis-element reporter, Attagene multiplex; actives raise or lower the signal. Summed up: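 Human hepatoma HepG2, cis-element reporter system, 24 h treatment; mRNA quantified by RT-PCR/CE fluorescence; fit relative to DMSO.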
Chain of X-box-binding protein 1 (Homo sapiens) (P17861 whole entry, looked up): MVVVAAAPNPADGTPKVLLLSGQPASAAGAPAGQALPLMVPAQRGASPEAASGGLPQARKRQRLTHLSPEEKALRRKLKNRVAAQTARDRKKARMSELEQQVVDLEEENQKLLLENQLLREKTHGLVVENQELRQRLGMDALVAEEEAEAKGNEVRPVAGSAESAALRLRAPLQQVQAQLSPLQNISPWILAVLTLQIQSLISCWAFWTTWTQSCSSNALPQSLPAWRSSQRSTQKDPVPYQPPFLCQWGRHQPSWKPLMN

The nature of test [5]: ATG_GAL4_TRANS: Attagene TRANS-FACTORIAL HepG2 Assay for GAL4 (Internal Marker) (AID 2282976; active = hit-call score of the fitted dose curve at least 0.9, where 1 is the maximum). The following applies: HepG2 Attagene TRANS GAL4 internal marker reporter. In short, it runs like this: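 In transfected human HepG2 liver cells dosed 24 h, GAL4 reporter mRNA serves as a baseline marker. Detection by RT-PCR with fluorescent capillary electrophoresis, activity fitted upward relative to DMSO.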

For test [6], the target named is Glucocorticoid receptor (Homo sapiens) (UniProt P04150). The test can be described thus: ATG_GR_TRANS: Attagene TRANS-FACTORIAL HepG2 Assay for human Glucocorticoid Receptor (GR) (AID 2282978; active = hit-call score of the fitted dose curve at least 0.9, where 1 is the maximum;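 note: activators score as hits since higher reporter transcript over DMSO is fitted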). Conditions: HepG2 Attagene TRANS GR reporter, mRNA transcription. In short, it runs like this: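 Measurement of GAL4-UAS-driven reporter mRNA in human HepG2 liver cells 24 h post-dosing, using RT-PCR with fluorescent labelling and capillary electrophoresis; the transfected constructs report exogenous NR-GAL4 chimera activity, fitted upward against DMSO.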
Chain of Glucocorticoid receptor (Homo sapiens) (P04150 whole entry, looked up, the tested form may be a part): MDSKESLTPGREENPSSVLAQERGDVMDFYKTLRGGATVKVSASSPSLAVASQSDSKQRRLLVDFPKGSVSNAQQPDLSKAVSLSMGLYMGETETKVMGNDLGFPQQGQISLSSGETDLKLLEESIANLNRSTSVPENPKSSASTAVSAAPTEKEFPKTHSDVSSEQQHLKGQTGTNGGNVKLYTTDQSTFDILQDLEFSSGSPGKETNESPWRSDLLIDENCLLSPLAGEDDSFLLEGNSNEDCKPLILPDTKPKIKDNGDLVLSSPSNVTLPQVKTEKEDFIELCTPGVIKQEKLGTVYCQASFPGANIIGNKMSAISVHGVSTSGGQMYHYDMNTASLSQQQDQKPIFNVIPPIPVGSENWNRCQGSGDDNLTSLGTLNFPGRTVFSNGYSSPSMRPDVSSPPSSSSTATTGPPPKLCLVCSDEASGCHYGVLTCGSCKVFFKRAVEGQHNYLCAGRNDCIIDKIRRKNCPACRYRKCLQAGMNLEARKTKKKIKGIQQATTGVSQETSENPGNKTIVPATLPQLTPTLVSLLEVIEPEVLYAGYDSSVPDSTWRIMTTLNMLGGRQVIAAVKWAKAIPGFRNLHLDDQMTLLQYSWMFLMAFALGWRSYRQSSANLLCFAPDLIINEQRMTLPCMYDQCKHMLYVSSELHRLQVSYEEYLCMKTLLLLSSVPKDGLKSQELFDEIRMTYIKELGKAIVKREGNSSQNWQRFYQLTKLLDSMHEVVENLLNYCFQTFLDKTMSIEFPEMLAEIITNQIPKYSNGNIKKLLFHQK

Test [7] concerns the target Oxysterols receptor LXR-beta (Homo sapiens) (UniProt P55055). As to the kind of experiment: ATG_LXRb_TRANS: Attagene TRANS-FACTORIAL HepG2 Assay for human Liver X Receptor beta (LXRb) (AID 2282981; active = hit-call score of the fitted dose curve at least 0.9, where 1 is the maximum). The following applies: HepG2 Attagene TRANS GAL4-LXRb reporter, mRNA. Summed up:
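Measures induction of a Gal4-driven reporter transcript in HepG2 cells expressing an exogenous LXRb-Gal4 fusion. Cells are exposed to compound for 24 h before RNA isolation and RT-PCR with capillary electrophoresis detection.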

A short description of test [8]: ATG_M_06_TRANS: Attagene TRANS-FACTORIAL HepG2 Assay for M06 Transcription Factor (Internal Marker) (AID 2282983; active = hit-call score of the fitted dose curve at least 0.9, where 1 is the maximum). The following applies: HepG2 Attagene TRANS M06 internal marker reporter. In short, it runs like this:
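Background-control reporter readout: after 24 h chemical exposure of transiently transfected HepG2 (GAL4-UAS reporter units), mRNA quantified by RT-PCR with fluorescent labeling and capillary electrophoresis. Gain-of-signal fitting against DMSO baseline.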

The target in test [9] is Nuclear receptor subfamily 4 group A member 2 (Homo sapiens) (UniProt P43354). As to the kind of experiment: ATG_NURR1_TRANS: Attagene TRANS-FACTORIAL HepG2 Assay for human Nuclear Receptor Related Protein 1 (NURR1) (AID 2282985; active = hit-call score of the fitted dose curve at least 0.9, where 1 is the maximum). Conditions: HepG2 Attagene TRANS reporter, mRNA readout. Summed up: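 Chimeric NR-Gal4 fusion activity measured in HepG2 after 24 h treatment. Reporter transcripts detected by RT-PCR and capillary electrophoresis fluorescence; positive-direction curve fitting against DMSO.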
Chain of Nuclear receptor subfamily 4 group A member 2 (Homo sapiens) (P43354 whole entry, looked up, the tested form may be a part): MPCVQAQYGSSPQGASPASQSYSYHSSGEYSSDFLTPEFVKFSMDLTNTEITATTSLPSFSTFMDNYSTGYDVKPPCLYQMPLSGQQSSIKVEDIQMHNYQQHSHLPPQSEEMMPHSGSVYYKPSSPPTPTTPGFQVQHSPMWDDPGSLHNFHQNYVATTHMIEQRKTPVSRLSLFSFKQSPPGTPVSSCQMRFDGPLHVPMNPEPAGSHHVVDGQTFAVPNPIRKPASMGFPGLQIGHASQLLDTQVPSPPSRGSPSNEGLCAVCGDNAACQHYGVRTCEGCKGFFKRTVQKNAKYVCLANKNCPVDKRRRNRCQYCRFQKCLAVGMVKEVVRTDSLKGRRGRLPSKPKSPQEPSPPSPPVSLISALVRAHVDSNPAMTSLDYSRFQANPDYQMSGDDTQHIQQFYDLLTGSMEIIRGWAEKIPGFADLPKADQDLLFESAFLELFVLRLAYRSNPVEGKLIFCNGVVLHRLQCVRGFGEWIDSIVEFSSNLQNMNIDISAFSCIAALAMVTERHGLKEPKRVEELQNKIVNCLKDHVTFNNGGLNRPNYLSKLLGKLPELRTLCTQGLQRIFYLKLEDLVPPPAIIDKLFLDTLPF

Test [10] deals with Transcriptional activator Myb (Homo sapiens) (UniProt P10242). The test can be described thus: ATG_Myb_CIS: Attagene CIS-FACTORIAL HepG2 Assay for human Myeloblastosis (Myb) Proto-Oncogene Transcription Factor (AID 2282986). The following applies: HepG2 Attagene CIS-FACTORIAL Myb reporter transcription; actives raise or lower the signal. In short, it runs like this:
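Fluorescence signals from capillary electrophoresis of RT-PCR-amplified reporter cDNA give the read-out. Cells: HepG2 transfected with multiple cis-regulated reporter units. Exposure lasts 24 hours; DMSO defines baseline for gain or loss of signal.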

Test [11] concerns the target Nuclear respiratory factor 1 (Homo sapiens) (UniProt Q16656). The test can be described thus: ATG_NRF1_CIS: Attagene CIS-FACTORIAL HepG2 Assay for human Nuclear Respiratory Factor 1 (NRF1) Orphan Gene (AID 2282987). The following applies: HepG2 NRF1 cis-element reporter, Attagene multiplex; actives raise or lower the signal. In short, it runs like this:
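Transcriptional reporter readout, one component of a 52-endpoint multiplexed HepG2 panel. Exposure 24 h; mRNA detected via RT-PCR and fluorescent capillary electrophoresis; fitting in both directions against DMSO.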

Test [12] concerns the target Estrogen-related receptor gamma (Homo sapiens) (UniProt P62508). The test can be described thus: ATG_ERRg_TRANS: Attagene TRANS-FACTORIAL HepG2 Assay for human Estrogen-Related Receptor gamma (ERRg) (AID 2282977; active = hit-call score of the fitted dose curve at least 0.9, where 1 is the maximum;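 note: hits increase reporter signal over DMSO so potencies reflect activators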). The following applies: HepG2 Attagene TRANS reporter, ERRg transactivation. Summed up:
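Exogenous NR-Gal4 chimera activity measured as reporter transcript induction after 24 h in transiently transfected HepG2 cells. RNA reverse-transcribed, PCR-amplified, 6-FAM-labelled and resolved by capillary electrophoresis; increase over DMSO baseline.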

For test [13], the target named is Hepatocyte nuclear factor 4-alpha (Homo sapiens) (UniProt P41235). The test can be described thus: ATG_HNF4a_TRANS: Attagene TRANS-FACTORIAL HepG2 Assay for human Hepatocyte Nuclear Factor 4 alpha (HNF4a) (AID 2282982; active = hit-call score of the fitted dose curve at least 0.9, where 1 is the maximum). Conditions: HepG2 HNF4a transactivation reporter, mRNA readout. In short, it runs like this: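 In this trans-factorial format, a chimeric HNF4a-GAL4 fusion drives a GAL4-UAS reporter in transfected HepG2 liver cells. After 24 h treatment, reporter mRNA induction is measured by RT-PCR with capillary electrophoresis, relative to DMSO.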
Chain of Hepatocyte nuclear factor 4-alpha (Homo sapiens) (P41235 whole entry, looked up, the tested form may be a part): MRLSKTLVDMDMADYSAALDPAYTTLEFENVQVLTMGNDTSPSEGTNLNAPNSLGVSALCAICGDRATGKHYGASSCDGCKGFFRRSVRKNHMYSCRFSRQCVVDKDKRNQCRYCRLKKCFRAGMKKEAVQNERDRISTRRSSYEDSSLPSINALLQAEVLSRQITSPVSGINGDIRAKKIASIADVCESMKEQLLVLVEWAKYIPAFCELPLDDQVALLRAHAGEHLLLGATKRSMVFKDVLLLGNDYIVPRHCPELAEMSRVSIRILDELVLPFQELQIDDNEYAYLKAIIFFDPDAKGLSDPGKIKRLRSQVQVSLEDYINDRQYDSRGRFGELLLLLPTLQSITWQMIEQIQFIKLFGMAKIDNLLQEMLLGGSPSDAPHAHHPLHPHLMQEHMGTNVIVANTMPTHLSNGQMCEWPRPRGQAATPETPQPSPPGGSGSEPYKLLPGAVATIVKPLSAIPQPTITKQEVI

A short description of test [14]: ATG_M_32_TRANS: Attagene TRANS-FACTORIAL HepG2 Assay for M32 Transcription Factor (Internal Marker) (AID 2282984; active = hit-call score of the fitted dose curve at least 0.9, where 1 is the maximum). The following applies: HepG2 Attagene TRANS M32 internal marker reporter. In short, it runs like this:
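After 24 h dosing of transfected HepG2 cells, total RNA was reverse-transcribed, reporter sequences PCR-amplified, 6-FAM labelled by primer extension and HpaI-digested before capillary electrophoresis. Signal increase over DMSO was fitted.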

A short description of test [15]: ATG_M_19_TRANS: Attagene TRANS-FACTORIAL HepG2 Assay for M19 Transcription Factor (Internal Marker) (AID 2282974; active = hit-call score of the fitted dose curve at least 0.9, where 1 is the maximum). Conditions: HepG2 Attagene TRANS-FACTORIAL M19 internal marker reporter. In short, it runs like this: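 Measured here: internal-marker reporter transcript from HepG2 cells transfected with MRTUs, harvested at 24 h. cDNA PCR products were 6-FAM labelled by primer extension, cut with HpaI for 2 h at 37 C, and resolved by CE.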

Test [16] addresses Bile acid receptor (Homo sapiens) (UniProt Q96RI1). The test can be described thus: ATG_FXR_TRANS: Attagene TRANS-FACTORIAL HepG2 Assay for Farnesoid X Receptor (FXR) (AID 2282979; active = hit-call score of the fitted dose curve at least 0.9, where 1 is the maximum;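 note: hits raise reporter mRNA above DMSO so AC50 marks FXR activation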). The following applies: HepG2 Attagene TRANS FXR-GAL4 reporter transcription. In short, it runs like this: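 Reporter transcripts from transfected HepG2 cells were measured 24 h after dosing, using RT-PCR with capillary electrophoresis of 6-FAM-labelled fragments. The read-out reflects activity of exogenous FXR-Gal4 chimera on GAL4-UAS units, with induction relative to DMSO.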

The values that follow come from PubChem BioAssay (EPA / NIEHS).

SMILES strings stand for the structures. Records with an inconclusive call do not appear. The source made the active and inactive calls. Rule for the calls, unless noted: active = hit-call score of the fitted dose curve at least 0.9, where 1 is the maximum; inactive = score below 0.9.

Chain of Oxysterols receptor LXR-beta (Homo sapiens) (P55055 whole entry, looked up, the tested form may be a part): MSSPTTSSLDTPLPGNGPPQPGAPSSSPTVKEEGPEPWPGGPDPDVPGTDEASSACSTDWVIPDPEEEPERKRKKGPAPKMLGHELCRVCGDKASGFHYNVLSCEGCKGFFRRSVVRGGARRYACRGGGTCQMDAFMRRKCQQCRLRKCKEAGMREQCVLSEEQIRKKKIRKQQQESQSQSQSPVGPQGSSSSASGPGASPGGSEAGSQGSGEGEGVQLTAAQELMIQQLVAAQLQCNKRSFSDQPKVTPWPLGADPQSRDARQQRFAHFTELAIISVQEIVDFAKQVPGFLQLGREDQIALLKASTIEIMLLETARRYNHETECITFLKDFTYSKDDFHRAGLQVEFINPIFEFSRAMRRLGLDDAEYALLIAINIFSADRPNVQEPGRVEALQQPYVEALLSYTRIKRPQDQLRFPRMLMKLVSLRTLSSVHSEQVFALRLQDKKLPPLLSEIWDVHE
Chain of Nuclear respiratory factor 1 (Homo sapiens) (Q16656 whole entry, looked up): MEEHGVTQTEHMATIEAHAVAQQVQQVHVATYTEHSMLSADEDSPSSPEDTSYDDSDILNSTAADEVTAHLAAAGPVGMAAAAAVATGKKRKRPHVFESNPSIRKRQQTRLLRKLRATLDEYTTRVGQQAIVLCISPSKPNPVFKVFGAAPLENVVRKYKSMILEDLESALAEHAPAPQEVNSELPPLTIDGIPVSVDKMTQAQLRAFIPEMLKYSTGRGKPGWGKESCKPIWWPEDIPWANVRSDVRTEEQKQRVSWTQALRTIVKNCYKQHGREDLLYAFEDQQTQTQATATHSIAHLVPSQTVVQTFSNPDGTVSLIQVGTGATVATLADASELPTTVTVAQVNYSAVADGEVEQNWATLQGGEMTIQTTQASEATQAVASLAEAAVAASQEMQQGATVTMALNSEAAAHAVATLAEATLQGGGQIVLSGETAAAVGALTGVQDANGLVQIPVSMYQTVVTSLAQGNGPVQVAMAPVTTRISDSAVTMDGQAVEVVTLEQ
Chain of Transcriptional activator Myb (Homo sapiens) (P10242 whole entry, looked up): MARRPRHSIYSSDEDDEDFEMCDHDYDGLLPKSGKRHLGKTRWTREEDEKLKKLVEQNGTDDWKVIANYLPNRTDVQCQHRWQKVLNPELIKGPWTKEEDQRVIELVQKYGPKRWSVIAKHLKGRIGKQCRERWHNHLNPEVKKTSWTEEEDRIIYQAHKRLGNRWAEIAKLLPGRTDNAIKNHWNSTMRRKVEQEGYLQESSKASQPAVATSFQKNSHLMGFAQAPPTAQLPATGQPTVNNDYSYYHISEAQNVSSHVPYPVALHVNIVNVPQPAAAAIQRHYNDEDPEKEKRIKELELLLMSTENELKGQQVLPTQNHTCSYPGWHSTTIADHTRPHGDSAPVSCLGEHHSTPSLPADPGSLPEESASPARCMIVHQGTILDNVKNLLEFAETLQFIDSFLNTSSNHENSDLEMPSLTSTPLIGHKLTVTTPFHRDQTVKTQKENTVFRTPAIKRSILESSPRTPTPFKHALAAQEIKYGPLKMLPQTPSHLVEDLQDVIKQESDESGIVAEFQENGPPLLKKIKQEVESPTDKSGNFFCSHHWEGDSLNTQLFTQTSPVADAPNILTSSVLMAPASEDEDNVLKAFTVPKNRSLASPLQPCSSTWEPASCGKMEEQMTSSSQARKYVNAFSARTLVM
Chain of Estrogen-related receptor gamma (Homo sapiens) (P62508 whole entry, looked up, the tested form may be a part): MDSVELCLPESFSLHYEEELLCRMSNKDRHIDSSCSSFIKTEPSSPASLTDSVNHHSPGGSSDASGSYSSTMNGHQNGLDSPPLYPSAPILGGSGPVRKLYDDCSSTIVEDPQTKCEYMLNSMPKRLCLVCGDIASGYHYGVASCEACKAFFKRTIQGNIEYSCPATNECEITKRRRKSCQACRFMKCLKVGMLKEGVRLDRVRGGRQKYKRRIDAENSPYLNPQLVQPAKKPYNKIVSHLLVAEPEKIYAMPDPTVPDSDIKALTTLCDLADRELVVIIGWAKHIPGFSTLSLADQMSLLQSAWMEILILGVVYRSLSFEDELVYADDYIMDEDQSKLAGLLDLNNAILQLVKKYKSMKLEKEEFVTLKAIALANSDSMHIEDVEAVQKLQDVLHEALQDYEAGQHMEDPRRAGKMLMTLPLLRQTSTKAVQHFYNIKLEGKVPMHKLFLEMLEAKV
Chain of Bile acid receptor (Homo sapiens) (Q96RI1 whole entry, looked up, the tested form may be a part): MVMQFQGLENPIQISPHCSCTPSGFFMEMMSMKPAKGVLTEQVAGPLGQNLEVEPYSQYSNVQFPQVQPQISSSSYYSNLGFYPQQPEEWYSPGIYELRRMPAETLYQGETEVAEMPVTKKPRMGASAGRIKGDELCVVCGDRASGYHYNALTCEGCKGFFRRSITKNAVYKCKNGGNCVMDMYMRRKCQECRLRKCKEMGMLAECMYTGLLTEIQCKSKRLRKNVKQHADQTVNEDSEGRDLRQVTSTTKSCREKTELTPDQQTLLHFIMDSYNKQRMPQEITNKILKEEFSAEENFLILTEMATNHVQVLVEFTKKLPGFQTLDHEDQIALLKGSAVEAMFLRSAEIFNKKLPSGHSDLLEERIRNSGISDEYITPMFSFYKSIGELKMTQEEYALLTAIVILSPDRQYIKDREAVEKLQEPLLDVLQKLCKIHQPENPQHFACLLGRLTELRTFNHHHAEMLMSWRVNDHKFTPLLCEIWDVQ

`CCCCCCCCCCCCCOS(=O)(=O)O`: the compound was called inactive in test [1], in test [2], in [3], in test [4], in test [5] and in [6]. The result in test [7], in test [8], in test [9], in test [10] and in [11] was inactive.
As a reminder, the AC50 is the midpoint of the concentration-response curve, whichever way the signal moves. Turning to `CCCCCCCCCCCCCCCC(=O)OC[C@H](O)[C@H]1OC(=O)C(O)=C1O`, the figures for the AC50 in test [1], in test [2] and in test [3] were 100 µM (active), 3.14 µM (active) and 37.1 µM (active), respectively. Besides, the result in test [4], in test [5], in test [12], in [7], in [13] and in test [8] was inactive. Moreover, the compound was classed as inactive in test [14], in test [9], in [10] and in test [11].
For `CCCCN`, the call in test [1], in test [2], in test [3], in [4], in [15] and in test [6] was inactive. In addition, the compound was classed as inactive in test [7], in test [13], in test [9], in test [10] and in test [11].
As to `CC(=O)Nc1ccc(C)cc1C`, the result in test [1], in test [2], in [3], in test [4], in test [15] and in test [5] was inactive. The outcome in [16], in test [13], in test [14] and in [11] was inactive.
Turning to `Cc1ccc(C(C)C)cc1O`, the compound was classed as inactive in test [1], in test [2], in test [4], in test [5], in test [6] and in [13]. Moreover, the call in [8], in test [14], in test [9], in [10] and in [11] was inactive. Moreover, the AC50 in test [3] is 26.9 µM (active).
Take `CCCCCCOC(=O)CCCCC`: the call in [1], in [2], in test [3], in test [4], in [15] and in test [5] was inactive. Besides, the call in test [6], in [13], in test [14], in test [9], in test [10] and in test [11] was inactive.
Take `CCC(C)(O)CCC=C(C)C` (stereo not drawn): the call in [1], in [2], in test [3], in test [4], in [15] and in test [6] was inactive. Further, the compound was classed as inactive in test [8], in test [14], in test [9], in test [10] and in test [11].
Take `O=C(O)c1ccc([N+](=O)[O-])cc1`: the compound was called inactive in [1], in test [2], in test [3], in test [4], in test [5] and in test [6]. Besides, the call in test [7], in test [13], in test [8] and in test [14] was inactive.
With `O=S(=O)(O)NC1CCCCC1`, the outcome in test [1], in test [2], in [3], in [4], in test [15] and in test [13] was inactive. The call in test [10] and in [11] was inactive.
